High-throughput results from PubChem.
BL2 CD40 inh: CD40 pathway inhibition in BL2 cells; BL2 NF-kB luciferase reporter, CD40L-induced, 4 h; inhibition, % at 10 µM; actives 0.94% (n = 83,000); AID 1053188;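 active = mean inhibition of at least 50% with a set share of replicates also reaching that level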;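 note: 0% = neutral control wells and 100% = IKK inhibitor VII at 50 µM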
The depositor's hits bear a star; ! = not confirmed by another sample; [ ] = remark or other dose. This is one part of a sample in which hits are shown more often than they occur.

SMILES	BL2 CD40 inh
COc1ccc(C#Cc2ccc([C@@H]3[C@H](CO)N4CCCCN(C(=O)Cc5ccccc5)C[C@@H]34)cc2)cc1	-27
CC(=NNC(=S)N1CC2CCC(CC2)C1)c1nccs1	66*
C/C=C/c1ccc(C2[C@@H]3CN(C(=O)C4CCC4)C[C@H]2N3)cc1 (some centres undefined)	10
COC(=O)[C@H]1[C@H](CO)[C@H]2Cn3c(ccc(-c4cccc(C(=O)N(C)C)c4)c3=O)[C@@H]1N2CC1CC1	-2[25 µM]
COC(=O)[C@H]1[C@H](CO)[C@H]2Cn3c(ccc(-c4ccccc4F)c3=O)[C@@H]1N2Cc1cccnc1	-11[25 µM]
C[C@H]1CN([C@@H](C)CO)C(=O)CCCn2cc(nn2)CO[C@H]1CN(C)C(=O)Oc1cccc2ccccc12	-6[25 µM]
CC(C)(C)n1cc(C(=O)c2ccc3ccccc3c2O)cn1	54*
O=C(O)C[C@H]1CC[C@@H]2NC[C@H](O)COC[C@H]2O1	-1[25 µM]
C[C@]12CC[C@H](O)C[C@H]1CC[C@@H]1[C@@H]2CC[C@]2(C)[C@@H](c3ccc(=O)oc3)CC[C@]12O	58*[25 µM]
CC(C)NC(=O)N1C[C@@H]2N[C@H](C1)C2c1ccccc1 (some centres undefined)	-3
O=C(O)[C@H]1[C@H](CO)[C@H]2Cn3c(ccc(-c4ccc(F)cc4)c3=O)[C@@H]1N2CC1CCCC1	7
Cc1ccc(OC(=O)N(C)C[C@H]2OCc3ccccc3-c3c(n(C)c4ccccc34)C(=O)N([C@H](C)CO)C[C@H]2C)cc1	38[25 µM]
Cc1cccc(S(=O)(=O)N2[C@@H]3Cn4c(ccc(-c5ccc(F)cc5)c4=O)[C@H]2[C@@H](C(=O)O)[C@@H]3CO)c1	-7[25 µM]
CCN(CC)CCOC1CCC2(C)C(=CCC3C4CCC(=O)C4(C)CCC32)C1 (centres undefined)	-11[25 µM]
CCOP(=O)(CCP(=O)(OCC)OCC)OCC.C[CH2][Sn]([Cl])([Cl])[CH2]C	59*
C[C@@H]1O[C@@H](O[C@H]2C[C@@H](O)[C@]3(CO)[C@H]4[C@H](O)C[C@]5(C)[C@@H](C6COC(=O)C6)CC[C@]5(O)[C@@H]4CC[C@]3(O)C2)[C@H](O)[C@H](O)[C@H]1O (some centres undefined)	67*
O=C(O)C[C@@H]1CC[C@H]2NC[C@H](O)COC[C@@H]2O1	0[25 µM]
N#CC(C#N)=NNc1cccc(Cl)c1	75*[25 µM]
CCC(=O)N1[C@@H]2c3ccc(C4=CCCC4)c(=O)n3C[C@H]1[C@H](CO)[C@H]2C(=O)OC	9[25 µM]
O=C(Cc1ccccn1)N1CCCCN2[C@@H](CO)[C@H](c3ccc(-c4ccccc4F)cc3)[C@@H]2C1	7[25 µM]
C[C@@H]1CN([C@@H](C)CO)C(=O)c2c(c3ccccc3n2C)-c2ccccc2CO[C@H]1CN(C)C(=O)Oc1ccccc1	34
OCC1OC(n2cnc3cc(Cl)c(Cl)cc32)C(O)C1O (centres undefined)	47*
O=C1CC[C@@]2(O)[C@H]3Cc4ccc(O)c5c4[C@@]2(CCN3CC2CC2)[C@H]1O5	-6
CCCN1[C@@H]2Cn3c(ccc(-c4cccc(OC)c4)c3=O)[C@H]1[C@@H](C(=O)OC)[C@@H]2CO	-1[25 µM]
O=C1NC2C(=CC(O)C(O)C2O)c2cc3c(c(O)c21)OCO3 (centres undefined)	108*
SMILES	BL2 CD40 inh
O=[N+]([O-])c1ccc(N2CC2)c([N+](=O)[O-])c1	1
CC12CCC3C(CCC4(O)CC(O)CCC34C=O)C1(O)CCC2C1=CC(=O)OC1 (centres undefined)	75*
C=CCN1[C@@H]2CN(C(=O)NC(C)C)C[C@H]1C2c1ccccc1 (some centres undefined)	-2
C[C@H]1CN([C@@H](C)CO)C(=O)c2c(c3ccccc3n2C)-c2ccccc2CO[C@H]1CN(C)C(=O)Oc1ccccc1	11
CC(C)NC(=O)N1C[C@@H]2N[C@H](C1)C2c1ccc(Br)cc1 (some centres undefined)	8
CCC(=O)N1[C@@H]2Cn3c(ccc(C4=CCCC4)c3=O)[C@H]1[C@@H](C(=O)OC)[C@@H]2CO	-7[25 µM]
CC1=CC2OC3CC4OC(=O)C=CC=CC(=O)OCCC(C)C(O)C(=O)OCC2(CC1O)C4(C)C31CO1 (centres undefined)	103*
CN1[C@@H]2CNc3ccccc3[C@@H]2[C@@H]1CO	5[25 µM]
CCN(CC)C(=O)c1ccc(NC(=O)c2ccc(N3CCCC3=O)cc2)cc1	16
CC1=C[C@H]2[C@]3(O)[C@H](C)[C@@H](O)[C@@]4(O)[C@H]([C@@H]3C=C(CO)C[C@]2(O)C1=O)C4(C)C	-1[25 µM]
O=C1CNC[C@@H]2[C@H](c3ccc(Br)cc3)[C@H](CO)N12	-13[25 µM]
COC(=O)[C@@H]1[C@@H](CO)[C@@H]2Cn3c(cccc3=O)[C@H]1N2C(=O)C1CC1	-9[25 µM]
N#Cc1ccc(-c2ccc([C@H]3[C@H]4CN(C(=O)Cc5ccccc5)CCCCN4[C@H]3CO)cc2)cc1	1[25 µM]
CS(=O)(=O)N1CC2NC(C1)C2c1ccc(Br)cc1 (centres undefined)	-5
CC(C)NC(=O)N1C[C@@H]2C(c3ccccc3)[C@H](C1)N2C (some centres undefined)	13
O=C(Cc1ccncc1)N1CCCCN2[C@@H](CO)[C@H](c3ccc(C#Cc4ccccc4F)cc3)[C@@H]2C1	-2[25 µM]
COc1ccc(OC(=O)N(C)C[C@H]2OCc3ccccc3-c3c(n(C)c4ccccc34)C(=O)N([C@H](C)CO)C[C@@H]2C)cc1	-3
CN(C(=O)Cc1ccccc1)C(CN1CCCC1)c1ccccc1 (centres undefined)	6[25 µM]
CC=Cc1ccc2n(c1=O)C[C@H]1[C@H](CO)[C@@H](C(=O)N(C)C)[C@@H]2N1C (mixture of isomers)	0
COc1cccc(-c2ccc([C@@H]3[C@H](CO)N4CCCCN(C(=O)Cc5ccncc5)C[C@@H]34)cc2)c1	-17[25 µM]
CN1C[C@@H]2N[C@H](C1)C2c1ccc(Br)cc1 (some centres undefined)	0
C#CCN1C(C)=C(C(=O)CCO)C(c2cccc(-n3oo3)c2)C(C(=O)OC)=C1C (centres undefined)	4[25 µM]
O=C(O)[C@@H]1[C@@H](CO)[C@@H]2Cn3c(ccc(-c4ccccc4)c3=O)[C@H]1N2C(=O)C1CCCCC1	-2[25 µM]
CC(=O)N1C[C@@H]2N[C@H](C1)C2c1ccc(Br)cc1 (some centres undefined)	-8
O=C(Nc1cccc(Cl)c1)OC1CN2CCC1CC2 (centres undefined)	-51
SMILES	BL2 CD40 inh
C[C@]12CC[C@H]3[C@@H](CCC4=CC(=O)CC[C@@]43C)[C@@H]1CC[C@H]2O	1[25 µM]
CC1OC(OC2CC(O)C3(CO)C4C(O)CC5(C)C(C6=CC(=O)OC6)CCC5(O)C4CCC3(O)C2)C(O)C(O)C1O (centres undefined)	73*[25 µM]
COC(=O)C1=C(C(=O)OC)C2OC1c1cc3ccccc3cc12	103*
CC(C)NC(C)C(=O)c1ccc2ccccc2c1 (centres undefined)	9
CCN(CC)C(=O)c1ccc(NC(=O)Nc2ccccc2F)cc1	83*
C=CCN1CCC23c4c5ccc(O)c4OC2C(=O)CCC3(O)C1C5 (centres undefined)	-4[25 µM]
C[C@@H]1CN([C@H](C)CO)C(=O)c2c(c3ccccc3n2C)-c2ccccc2CO[C@@H]1CN(C)C(=O)Oc1ccccc1	21
C[C@]12CC[C@H](O)C[C@@H]1CC[C@H]1[C@H]3CCC(=O)[C@@]3(C)CC[C@@H]12	2
